Bioassay records from PubChem BioAssay.
NPR2 activator: human GC-B receptor activators, primary screen, HEK293 GC-B cells, cGMP TR-FRET, EC30 CNP; Atrial natriuretic peptide receptor 2 (Homo sapiens), P20594; 0% at EC30 CNP, 100% saturating CNP; activation, % at 10 µM; AID 1920062, 2024; actives 0.11% (n = 370,000);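 active = activation at 10 µM reaching about 35% in either raw or pattern-adjusted values, limit read from the data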
NPR1 activator: GC-A stimulated cGMP production enhancers – HEK293 GC-A cells, cGMP TR-FRET, EC30 ANP, primary screen. actives 0.14% (n = 370,000). activation, % at 10 µM. AID 1671463, 2021. 0% at EC30 ANP, 100% saturating ANP. Atrial natriuretic peptide receptor 1 (Homo sapiens), P16066; in the data active = activation above about 40%
APOBEC3A inh: APOBEC3A ssDNA deaminase inhibitors, primary screen, selectivity assay for APOBEC3G inhibitor project, biochemical, FAM/TAMRA oligo cleavage fluorescence; DNA dC->dU-editing enzyme APOBEC-3A (Homo sapiens), P31941; recombinant A3A, FAM/TAMRA ssDNA deamination fluorescence; inhibition, % at 20 µM; actives 0.41% (n = 330,000);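 active = at least 40% inhibition at 20 µM here, with at most 30% in a related deaminase screen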;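 note: plate controls were A3A with DMSO for no effect and wells lacking A3A enzyme for full effect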
Target sequence (P31941 whole entry, looked up): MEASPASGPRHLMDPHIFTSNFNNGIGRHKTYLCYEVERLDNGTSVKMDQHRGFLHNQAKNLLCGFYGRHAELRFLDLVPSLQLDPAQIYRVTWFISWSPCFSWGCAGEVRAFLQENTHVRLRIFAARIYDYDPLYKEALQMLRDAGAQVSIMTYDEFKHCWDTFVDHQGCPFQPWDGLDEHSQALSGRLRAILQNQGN
PfGluPho inh: PfG6PD enzyme inhibitors, primary screen, biochemical, fluorescence intensity, uHTS | AID 504690, 2011 | actives 0.78% (n = 350,000) | PfGluPho enzyme, NADPH resazurin-diaphorase fluorescence | glucose-6-phosphate dehydrogenase-6-phosphogluconolactonase (Plasmodium falciparum 3D7) | inhibition, % at 20 µM;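 active = inhibition reaching at least a set limit at 20 µM in the primary screen, cut at about 59% in these data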;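 note: 0% = DMSO wells with substrate and 100% = DMSO wells lacking glucose-6-phosphate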
A3G deaminase: APOBEC3G DNA deaminase inhibitors, primary screen, biochemical, fluorescence, single-stranded DNA substrate, uHTS. DNA dC->dU-editing enzyme APOBEC-3G (Homo sapiens), Q9HC16. AID 493012, 2011. actives 0.28% (n = 330,000). recombinant A3G, ssDNA deamination FAM/TAMRA fluorescence. inhibition, % at 20 µM;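 active = inhibition of at least 40% at 20 µM, with no more than 30% in the related APOBEC3A deaminase screen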;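 note: plate controls were DMSO wells with A3G for no effect and wells lacking A3G enzyme for full effect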
Neddyl block: inhibitors of cullin neddylation, primary screen, biochemical, TR-FRET, uHTS, NAE and Ubc12; AID 651699, 2012; inhibition, % at 25 µM; NEDD8-conjugating enzyme Ubc12 (Homo sapiens) + NEDD8-activating enzyme E1 regulatory …; actives 0.58% (n = 360,000); in the data active = inhibition above about 36%
PfGluPho conf: PfG6PD inhibitors, hit retest, confirmation, biochemical, fluorescence intensity, single concentration; AID 504753, 2011; shares compounds with PfGluPho inh; recombinant PfGluPho, NADPH-diaphorase-resazurin fluorescence; actives 34% (n = 2,400); inhibition, % at 20 µM;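 active = inhibition of at least 50% at 20 µM in any single replicate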;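 note: 0% = DMSO with substrate and 100% = DMSO lacking glucose-6-phosphate substrate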
Diaphorase 10uM: diaphorase inhibitors and chemical oxidizers, confirmation, counter-screen for P. falciparum G6PD inhibitor project, biochemical, fluorescence intensity, 10 µM NADPH. shares compounds with PfGluPho inh. diaphorase-coupled resazurin reduction, NADPH 10 uM. inhibition, % at 20 µM. actives 39% (n = 820). AID 504862, 2011;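 active = average inhibition reaching 50% or more with the compound at 20 µM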;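 note: resorufin red fluorescence formed as diaphorase reduces resazurin using NADPH; 0% = DMSO with enzyme and 100% = DMSO without enzyme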
Diaph ctr 30uM: diaphorase inhibitors and chemical oxidizers, confirmation, counter-screen for P. falciparum G6PD inhibitor project, biochemical, fluorescence intensity, 30 µM NADPH | actives 29% (n = 820) | inhibition, % at 20 µM | AID 504863, 2011 | Diaphorase/resazurin coupled assay, resorufin fluorescence | shares compounds with PfGluPho inh;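 active = inhibition averaging 50% or more, tested at 20 µM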;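 note: 0% = DMSO with enzyme and 100% = DMSO wells lacking diaphorase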
Active calls of the source: *; x = no result shown. Compounds with a hit are over-represented: about 2% of the library has one in this group of screens.

SMILES	NPR2 activator	NPR1 activator	APOBEC3A inh	PfGluPho inh	A3G deaminase	Neddyl block	PfGluPho conf	others
C/C(Cn1cnc([N+](=O)[O-])n1)=N\NC(=O)c1ccccc1	-1.5	-2.1	0.9	4.3	-6.5	-17.0	x
O=[N+]([O-])c1c(NCCCO)cc(Sc2nc3ccccc3s2)c2nonc12	x	x	-5.2	77.2*	20.8	-22.3	53.8*	Diaphorase 10uM=-2.4;Diaph ctr 30uM=-1.9
CC(C)c1nnc(NC(=O)c2ccc3ccccc3c2)s1	-5.7	-0.1	-4.2	73.6*	-11.0	-146.9	29.9
CCOC(=O)N=Nc1c2ccccc2c2nc3no[nH]c3nc12	2.7	2.6	3.2	69.3*	-0.9	-78.4	60.6*	Diaphorase 10uM=50.9*;Diaph ctr 30uM=50.9*
CCOC(=O)CSc1nc2c(sc(=S)n2-c2ccccc2OC)c(=O)n1-c1ccccc1OC	-9.2	-2.1	0.2	54.9	-5.1	-2.2	x
CC(C)(C)c1ccc(S(=O)(=O)N2CCC(c3cn4ccccc4n3)CC2)cc1	-1.1	-1.8	x	x	x	x	x
CN(C)c1ccc(/C=N\NC(=O)c2cccc(S(=O)(=O)N(C)C)c2)cc1	-13.0	0.8	x	x	x	x	x
CC(Cc1ccc(O)c(O)c1)C(C)Cc1ccc(O)c(O)c1 (stereo unspecified)	x	x	2.7	84.2*	3.3	x	61.1*	Diaphorase 10uM=0.1;Diaph ctr 30uM=2.9
COc1ccc2ccccc2c1C1CC(=O)N2CN(C3CCCCC3)CSC2=C1C#N (stereo unspecified)	4.2	-2.9	-5.3	72.1*	-9.0	-7.1	64.7*	Diaphorase 10uM=-17.8;Diaph ctr 30uM=-21.8
COc1ccc(C(=O)Nc2sc(C)c(-c3ccccc3)c2C#N)cc1OC	7.8	-0.6	0.8	66.6*	-2.0	-25.5	-10.2
CCC(C(=O)Nc1ccccc1N1CCCC1)c1ccccc1F (stereo unspecified)	-6.0	-10.9	x	x	x	x	x
COc1cc(CNc2ccc(N3CCCC3)cc2)ccc1OCc1ccccc1F	x	x	x	97.4*	x	15.2	59.3*	Diaphorase 10uM=9.8;Diaph ctr 30uM=6.3
O=C(Nc1cc(S(=O)(=O)N2CCOCC2)ccc1N1CCCCC1)c1ccccc1Br	-9.6	-18.3	-2.7	68.2*	-1.4	-6.1	-7.3
O=[N+]([O-])c1ccc(COc2ccc(Br)cc2CN2CCOCC2)cc1	-9.6	-10.2	29.7	65.3*	-4.3	-12.3	23.9
COCCn1nnnc1CN(CCc1ccccc1)Cc1cc2cc(OC)ccc2[nH]c1=O	-3.5	-0.6	10.7	-5.8	3.7	x	x
Cc1ccc(C)c2c1c1ccccc1n2C	1.9	-7.5	-2.6	14.7	-5.5	-247.8	x
COC(=O)N1C[C@H](OC)[C@H]2C[C@@H]1c1ccccc1O2	6.1	0.6	x	x	x	x	x
COc1ccc(-c2cc(-c3nnc(SCC(=O)Nc4ccccc4-c4ccccc4)n3N)[nH]n2)cc1	6.5	2.3	x	x	x	x	x
O=C(N/N=C/c1ccc(O)cc1)c1ccc(NC(=O)c2ccccc2Br)cc1	0.1	1.8	-3.8	-0.3	-5.0	14.4	x
COc1ccc(C(=O)C[n+]2ccc3c(c2)nc(Cc2ccccc2)n3C)cc1	-0.9	7.0	x	x	x	x	x
CCOc1ccccc1C(=O)Nc1ccc(C(=O)NCC2COc3ccccc3O2)cc1 (stereo unspecified)	-3.6	-4.5	x	x	x	x	x
